From the GenesisPotency data set
The whole screen tested about 290,000 compounds, of which about 3,000 (1%) were called active. Rule as the data show it: active = inhibition mostly above about 36% (no sharp cut-off); inactive = mostly below about 34%. The full list was thinned out, with actives kept by preference.

molecular target: T1, Nucleotide-binding oligomerization domain-containing protein 1, Homo sapiens (UniProt Q9Y239); test: NOD1 signaling inhibitors, primary screen, cell-based, luminescence, uHTS (AID 1578)
T1 sequence (whole entry): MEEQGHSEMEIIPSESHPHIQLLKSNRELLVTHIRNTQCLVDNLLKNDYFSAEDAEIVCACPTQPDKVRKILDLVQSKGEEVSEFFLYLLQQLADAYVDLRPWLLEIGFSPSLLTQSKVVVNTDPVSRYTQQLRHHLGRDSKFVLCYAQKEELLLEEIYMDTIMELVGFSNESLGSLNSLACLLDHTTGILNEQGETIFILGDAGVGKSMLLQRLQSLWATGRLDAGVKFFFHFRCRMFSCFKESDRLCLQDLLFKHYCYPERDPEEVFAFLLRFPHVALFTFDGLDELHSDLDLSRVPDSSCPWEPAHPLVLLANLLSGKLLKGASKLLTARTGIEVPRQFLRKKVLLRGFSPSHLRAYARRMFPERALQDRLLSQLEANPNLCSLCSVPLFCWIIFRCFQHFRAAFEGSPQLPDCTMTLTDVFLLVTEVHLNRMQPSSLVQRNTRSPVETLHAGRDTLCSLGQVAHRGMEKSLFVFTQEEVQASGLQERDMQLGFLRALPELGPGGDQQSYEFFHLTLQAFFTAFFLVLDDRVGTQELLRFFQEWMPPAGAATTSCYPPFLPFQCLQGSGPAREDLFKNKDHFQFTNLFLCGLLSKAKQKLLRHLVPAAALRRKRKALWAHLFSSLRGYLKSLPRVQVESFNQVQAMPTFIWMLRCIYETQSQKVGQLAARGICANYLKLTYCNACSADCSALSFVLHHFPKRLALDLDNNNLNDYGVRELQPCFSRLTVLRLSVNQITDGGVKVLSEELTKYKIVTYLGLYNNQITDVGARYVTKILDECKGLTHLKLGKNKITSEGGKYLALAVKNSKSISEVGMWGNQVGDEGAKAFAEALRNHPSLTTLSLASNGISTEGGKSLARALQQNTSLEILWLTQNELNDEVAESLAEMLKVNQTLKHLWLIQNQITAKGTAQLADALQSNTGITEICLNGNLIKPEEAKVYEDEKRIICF

outcome, active:
C=C1C(=O)[C@@]23[C@H](O)C[C@@H]4C(C)(C)CC[C@H](O)[C@@]4(C)[C@@H]2CC[C@@H]1[C@H]3O, Cc1cccc(CS(=O)(=O)c2ncc(Cl)c(C(=O)Nc3c(C)cccc3C)n2)c1, Oc1ccc(CCNc2ncnc3ccc(Cl)cc23)cc1, Cc1cccc(NC(=O)/C=C/c2ccc([N+](=O)[O-])s2)c1, COCCn1c(=S)[nH]c2cc(C(=O)N3CCCC(C)C3)ccc2c1=O (stereo not given), COc1ccc(-c2cnc(N)nc2-c2ccc(OC)cc2O)cc1, CCOc1ccccc1CNC(=O)Cn1nc(C)c2c(C)n(-c3ccc(C)cc3)nc2c1=O, NC(=O)c1cc2ccncc2c2ccccc12, COc1cccc(C(=O)Nc2nc(-c3ccccc3)c(-c3ccccc3)o2)c1, Cc1ccc(-n2nc3c(=O)n(CC(=O)NC(C)CCc4ccccc4)nc(C)c3c2C)cc1 (stereo not given), O=C(Nc1nc2ccc([N+](=O)[O-])cc2s1)c1ccc(S(=O)(=O)N2CCCc3ccccc32)cc1, Cc1ccccc1-n1nnnc1Sc1nnnn1-c1ccccc1, COc1ccc2cc(C(N)=O)c(=Nc3ccc(C)cc3)oc2c1, N=C1SCC(=O)N1c1ncc(Cc2ccccc2Cl)s1, CCc1cc(C(=O)NC2CCCc3c2cnn3-c2cccc(C)c2C)n(C)n1 (stereo not given), CC(C)(C)C(=O)/C(=C/c1ccc(Cl)cc1)n1cncn1, O=C(CSc1n[nH]c(-c2ccccn2)n1)Nc1cccc(Cl)c1, N#C/C(=C\C=C\c1ccccc1[N+](=O)[O-])C(=O)NC1CCCCC1, COc1ccc(NC(=O)/C(Cl)=C(/Cl)S(=O)(=O)Cc2ccc(C)cc2)cn1, Cc1ccc(NC(=O)CSc2ncnc3ccccc23)cc1S(=O)(=O)N1CCOCC1, Fc1ccc(NC(=S)N2CCCN(c3ccc(C(F)(F)F)cn3)CC2)c(F)c1, COc1ccc(-c2cc(C(F)(F)F)nc(S(=O)(=O)CCCC(=O)Nc3cccc(O)c3)n2)cc1OC, Br.CCCCCCCCCn1c2c(c(=N)c3c1CCC3)CCCC2, CN(C)c1ccnc2sc3c(=O)n(Cc4ccccc4)cnc3c12, c1ccc(N2CCN(c3ncnc4sc5c(c34)CCC5)CC2)cc1, CCOC(=O)COc1ccc2ccccc2c1/C=C/[N+](=O)[O-], N#CC(C#N)=C(Nc1ccc(F)cc1)SCc1cccc(F)c1, O=C(CNC(=O)OCc1ccccc1)Oc1cc2oc(=O)cc(-c3ccccc3)c2cc1Cl, COc1cccc(C(=O)Nc2ccc3nc(N4CCN(c5ncccn5)CC4)cc(C)c3c2)c1OC, COc1ccc(C(=O)/C=C/C(=O)N(CC(=O)NC2CCCCC2)Cc2ccccc2OC)c(O)c1
